# Laboratory results reported in PubChem BioAssay (NCATS).
# Records with an inconclusive call do not appear. Activity calls are given as the source filed them. The call rests on the fitted dose curve; in most records, active means well fitted curve in the direction sought with a large enough effect; inconclusive means small, poorly fitted or top-dose-only effect, or another doubt; inactive means no such curve, though single readings can be large; an effect the other way counts as inactive or inconclusive.
# How the values were obtained:
# [1] = Quantitative High-Throughput drug screen in 47 multiple myeloma cell lines against the NCATS MIPE library collection: KHM11_PLB cell viability assay (AID 1918962); further: nearly all actives have a fitted effect of over 35% in size
# In short: (§1)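 qHTS of the MIPE 4.0 collection: 500 myeloma cells/well, 48 h drug exposure at 37C in 5% CO2, then CellTiter-Glo for 5 min at room temperature before luminescence reading.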
# [2] = Quantitative High-Throughput drug screen in 47 multiple myeloma cell lines against the NCATS MIPE library collection: JIM3_ECACC cell viability assay (AID 1918963; further: nearly all actives have a fitted effect of over 35% in size)
# In short: as §1
# [3] = Quantitative High-Throughput drug screen in 47 multiple myeloma cell lines against the NCATS MIPE library collection: JIM1_ECACC cell viability assay (AID 1918964)
# In short: (§2)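 Viability readout: CellTiter-Glo luminescence following 5 min room-temperature incubation with reagent. Prior exposure: 48 h, 37C, humidified 5% CO2, 500 cells per well.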
# [4] = Quantitative High-Throughput drug screen in 47 multiple myeloma cell lines against the NCATS MIPE library collection: JJN3_DSMZ cell viability assay (AID 1918966; further: nearly all actives have a fitted effect of over 50% in size)
# In short: as §2
# [5] = Quantitative High-Throughput drug screen in 47 multiple myeloma cell lines against the NCATS MIPE library collection: H1112_PLB cell viability assay (AID 1918967; further: nearly all actives have a fitted effect of over 30% in size)
# In short: as §2
# [6] = Quantitative High-Throughput drug screen in 47 multiple myeloma cell lines against the NCATS MIPE library collection: Karpas25_ECACC cell viability assay (AID 1918968; further: nearly all actives have a fitted effect of over 35% in size)
# In short: as §2
# [7] = Quantitative High-Throughput drug screen in 47 multiple myeloma cell lines against the NCATS MIPE library collection: KMS27_JCRB cell viability assay (AID 1918970); further: nearly all actives have a fitted effect of over 30% in size
# In short: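 Luminescent ATP read-out (CellTiter-Glo, 5 min at room temperature) after 48 h compound exposure of 500 KMS27_JCRB cells per well; DMSO wells define full viability and media-only wells zero.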
# [8] = Quantitative High-Throughput drug screen in 47 multiple myeloma cell lines against the NCATS MIPE library collection: KMS12BM_JCRB cell viability assay (AID 1918971); further: nearly all actives have a fitted effect of over 35% in size
# In short: (§3)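 Myeloma cell lines, 500 cells per well, exposed to MIPE 4.0 library compounds for 48 h at 37C, 5% CO2. Viability from ATP by CellTiter-Glo luminescence; normalised to DMSO (100%) and media-only (0%) wells.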
# [9] = Quantitative High-Throughput drug screen in 47 multiple myeloma cell lines against the NCATS MIPE library collection: KMS12PE_JCRB cell viability assay (AID 1918972); further: nearly all actives have a fitted effect of over 30% in size
# In short: (§4)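 Luminescent ATP measurement with CellTiter-Glo gives viability, scaled between DMSO-only wells (100%) and media-only wells (0%). Cells, 500 per well, faced library compounds for 48 hours at 37C.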
# [10] = Quantitative High-Throughput drug screen in 47 multiple myeloma cell lines against the NCATS MIPE library collection: KMS20_JCRB cell viability assay (AID 1918973); further: nearly all actives have a fitted effect of over 45% in size
# In short: as §2
# [11] = Quantitative High-Throughput drug screen in 47 multiple myeloma cell lines against the NCATS MIPE library collection: KMS21BM_JCRB cell viability assay (AID 1918974); settings: ATP luminescence, 48 h; viability: at 45.8 µM (top of the series) unless noted
# In short: as §2
# [12] = Quantitative High-Throughput drug screen in 47 multiple myeloma cell lines against the NCATS MIPE library collection: KMS26_JCRB cell viability assay (AID 1918975); further: nearly all actives have a fitted effect of over 45% in size
# In short: as §3
# [13] = Quantitative High-Throughput drug screen in 47 multiple myeloma cell lines against the NCATS MIPE library collection: MMM1_PLB cell viability assay (AID 1918976); further: nearly all actives have a fitted effect of over 35% in size
# In short: (§5)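 qHTS format: cells plated (500/well), pin-dosed with MIPE 4.0 compounds, kept 48 h at 37 °C. Readout was CellTiter-Glo luminescence, median RLU.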
# [14] = Quantitative High-Throughput drug screen in 47 multiple myeloma cell lines against the NCATS MIPE library collection: MOLP8_DSMZ cell viability assay (AID 1918977); further: nearly all actives have a fitted effect of over 45% in size
# In short: as §5
# [15] = Quantitative High-Throughput drug screen in 47 multiple myeloma cell lines against the NCATS MIPE library collection: NCIH929_DSMZ cell viability assay (AID 1918978); further: nearly all actives have a fitted effect of over 35% in size
# In short: as §5
# [16] = Quantitative High-Throughput drug screen in 47 multiple myeloma cell lines against the NCATS MIPE library collection: MM1S_ATCC cell viability assay (AID 1918980); further: nearly all actives have a fitted effect of over 45% in size
# In short: as §5
# [17] = Quantitative High-Throughput drug screen in 47 multiple myeloma cell lines against the NCATS MIPE library collection: MM1R_ATCC cell viability assay (AID 1918981); further: nearly all actives have a fitted effect of over 35% in size
# In short: as §5
# [18] = Quantitative High-Throughput drug screen in 47 multiple myeloma cell lines against the NCATS MIPE library collection: INA6_PLB cell viability assay (AID 1918965; further: nearly all actives have a fitted effect of over 55% in size)
# In short: as §4
# [19] = Quantitative High-Throughput drug screen in 47 multiple myeloma cell lines against the NCATS MIPE library collection: OCIMY1_PLB cell viability assay (AID 1918979); further: nearly all actives have a fitted effect of over 35% in size
# In short: as §5
# [20] = Quantitative High-Throughput drug screen in 47 multiple myeloma cell lines against the NCATS MIPE library collection: LP1_DSMZ cell viability assay (AID 1918982); further: nearly all actives have a fitted effect of over 35% in size
# In short: as §5
# Potency means the concentration at half of the fitted maximal effect.
SMILES,Potency [1],Potency [2],Potency [3],Potency [4],Potency [5],Potency [6],Potency [7],Potency [8],Potency [9],Potency [10],Potency [11],Potency [12],Potency [13],Potency [14],Potency [15],Potency [16],Potency [17],Potency [18],Potency [19],Potency [20]
CCn1cc(-c2ccnc3[nH]c(-c4cccc(CN(C)C)c4)cc23)c(-c2ccc(NC(=O)N(C)C)cc2)n1,3.32 µM (active),5.26 µM (active),5260 nM (active),16.6 µM (active),14.8 µM (active),4.18 µM (active),7430 nM (active),13.2 µM (active),5.26 µM (active),4.18 µM (active),662 nM (active),18.7 µM (active),14.8 µM (active),8.33 µM (active),3.32 µM (active),5.26 µM (active),20.9 µM (active),–,–,–
CNC(=O)c1nn(C)c2c1C(C)(C)Cc1cnc(Nc3ccc(N4CCN(C)CC4)cc3)nc1-2,1.48 µM (active),3.72 µM (active),743 nM (active),–,4.69 µM (active),2.35 µM (active),662 nM (active),–,1.05 µM (active),2.96 µM (active),132 nM (active),13.2 µM (active),11.8 µM (active),1.87 µM (active),2.64 µM (active),1.66 µM (active),3.32 µM (active),743 nM (active),5.26 µM (active),–
Nc1ccn([C@@H]2O[C@H](CO)[C@H](O)C2(F)F)c(=O)n1,5.9 µM (active),0.526 µM (active),105 nM (active),–,0.0187 µM (active),3.72 µM (active),52.6 nM (active),0.0264 µM (active),0.0743 µM (active),0.418 µM (active),–,–,–,–,–,0.0187 µM (active),0.0093 µM (active),52.6 nM (active),–,–
C=C1C(=CC=C2CCC[C@]3(C)[C@@H]([C@H](C)C=C[C@H](C)C(C)C)CC[C@@H]23)C[C@@H](O)C[C@@H]1O,9.35 µM (active),7.43 µM (active),526 nM (active),–,2.35 µM (active),0.935 µM (active),118 nM (active),1.87 µM (active),0.662 µM (active),–,52.6 nM (active),2.35 µM (active),5.9 µM (active),7.43 µM (active),0.935 µM (active),0.0833 µM (active),1.66 µM (active),1480 nM (active),18.7 µM (active),–
Cc1cc(C(=O)N2CCN(c3cccc(Cl)c3)CC2)n(-c2ccccc2)n1,0.418 µM (active),0.418 µM (active),11.8 nM (active),–,0.833 µM (active),1.32 µM (active),148 nM (active),0.264 µM (active),0.743 µM (active),0.209 µM (active),–,18.7 µM (active),7.43 µM (active),–,16.6 µM (active),16.6 µM (active),9.35 µM (active),418 nM (active),3.72 µM (active),5.26 µM (active)
O=C(CCCCCCC(=O)Nc1ccc([C@H]2O[C@@H](CSc3nc(-c4ccccc4)c(-c4ccccc4)o3)C[C@@H](c3ccc(CO)cc3)O2)cc1)NO,14.8 µM (active),23.5 µM (active),inactive,–,13.2 µM (active),9.35 µM (active),inactive,11.8 µM (active),inactive,6.62 µM (active),–,23.5 µM (active),13.2 µM (active),14.8 µM (active),9.35 µM (active),9.35 µM (active),16.6 µM (active),5260 nM (active),18.7 µM (active),11.8 µM (active)
COc1cc2c(NC3CCN(C(C)C)CC3)nc(C3CCCCC3)nc2cc1OCCCN1CCCC1,4.69 µM (active),8.33 µM (active),23500 nM (active),13.2 µM (active),9.35 µM (active),7.43 µM (active),7430 nM (active),7.43 µM (active),6.62 µM (active),2.35 µM (active),–,6.62 µM (active),–,7.43 µM (active),5.26 µM (active),4.18 µM (active),6.62 µM (active),–,7.43 µM (active),5.26 µM (active)
COc1cc2c(Oc3ccc(-c4cnc(Nc5ccc(F)cc5)n(C)c4=O)cc3F)ccnc2cc1OCCCN1CCOCC1,8.33 µM (active),5.9 µM (active),1180 nM (active),–,14.8 µM (active),1.87 µM (active),1180 nM (active),20.9 µM (active),–,2.96 µM (active),–,18.7 µM (active),–,18.7 µM (active),2.64 µM (active),9.35 µM (active),3.72 µM (active),14800 nM (active),11.8 µM (active),–
CC[C@@]1(O)C(=O)OCc2c1cc1n(c2=O)Cc2cc3cc(O)ccc3nc2-1,0.59 µM (active),1.66 µM (active),235 nM (active),1.87 µM (active),0.148 µM (active),0.209 µM (active),18.7 nM (active),–,1.05 µM (active),0.235 µM (active),–,5.26 µM (active),11.8 µM (active),0.662 µM (active),–,0.0526 µM (active),0.0662 µM (active),–,1.66 µM (active),2.64 µM (active)
